This is a sample that favours compounds with a hit; in the whole collection about 2.3% have one here.
TGFb inhibitor = qHTS for Inhibitors of TGF-b. Potency, µM (highest dose often 46.1 µM), inactives show at the highest dose activity, negative = inhibition, hits mostly inhibitors. hit rate 1.2% among 410,000. AID 588855, 2011. HepG2 CAGA-GFP TGF-b/SMAD3 reporter, GFP fluorescence, 18 h; TGF-beta stimulated, 500 pg/mL final; also: % is scaled to controls: 0 for no effect and ±100 for the full control effect; nearly all actives have a fitted effect of over 65% in size
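Cell-based qHTS in HEPG2 carrying a CAGA-GFP Smad reporter; compounds added before 500 pg/mL final TGF-beta, 18 h incubation at 37 degrees C, GFP fluorescence quantified per cell by imaging cytometry.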
HepG2 tox = qHTS for Inhibitors of TGF-b: Cytotox Counterscreen. hit rate 0.76% among 410,000. AID 588856, 2011. HepG2 CAGA-GFP viability, ATP luminescence, 18 h. Potency, µM (titrated, usually from 46.1 µM), for the others: at the top dose activity change, negative = cytotoxicity, actives largely listed as cytotoxic
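HepG2 CAGA-GFP cells (1000/well, DMEM with 1% FBS) received compound, then TGF-beta at 500 pg/mL final, and were incubated 18 hours at 37 degrees C. Viability was read by CellTiter-Glo luminescence. Media-only wells were set as complete cell-killing and DMSO as no toxicity.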
S2 tox = Viability Counterscreen for Primary qHTS for Inhibitors of ATXN expression; AID 651635, 2014; Potency, µM (highest dose often 56.7 µM), most hits filed as cytotoxic; hit rate 0.49% among 400,000; S2 cells (HEK-293 line with an ATXN2-luciferase reporter) viability, CellTiter-Fluor protease fluorescence, 24 h; also: nearly all actives have a fitted effect of over 40% in size
ATXN2 expr inh = Primary qHTS for Inhibitors of ATXN expression; HEK-293 ATXN2-luciferase reporter, luminescence, 24 h; Potency, µM (titrated, usually from 57 µM), without a hit: top-dose activity change, negative = inhibition, usual class: inhibitors; hit rate 0.72% among 360,000; also: % is scaled to controls: 0 for no effect and ±100 for the full control effect; nearly all actives have a fitted effect of over 55% in size
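ATXN2-luciferase reporter cells (luciferase flanked by upstream and downstream ATXN2 gene portions) were treated 24 h at 37 °C with compounds at up to 57 uM. SteadyGlo luminescence gave expression; GF-AFC fluorescence gave viability.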
Active calls of the source: *; i = inactive; ? = inconclusive; / = no result given. Calls follow the shape of the dose curve; as a rule, active = well fitted curve in the direction sought with a large enough effect; inconclusive = small, poorly fitted or top-dose-only effect, or another doubt; inactive = no such curve, though single readings can be large; an effect the other way counts as inactive or inconclusive. Potency is read from the fitted curve at half-maximal effect.

SMILES | TGFb inhibitor | HepG2 tox | S2 tox | ATXN2 expr inh
CCC(=O)O[C@]1(C(=O)COC)[C@@H](C)C[C@H]2[C@@H]3CCC4=CC(=O)C=C[C@]4(C)C3(F)[C@@H](O)C[C@@]21C (some centres undefined) | / | / | i | -1.1%
CCOC(=O)COc1ccccc1/C=N/O | -9.4% | 5.9% | i | -0.2%
CC[n+]1c(/C=C/N(C)c2ccccc2)n(-c2ccccc2)c2ccc(-c3nc4ccccc4s3)cc21 | 5.62µM* | -98.8% | 13.4µM* | 4.74µM*
C#Cc1cccc(Nc2ncnc3cc(OC)c(OCCCCCCC(=O)NO)cc23)c1 | / | / | / | -39.0%
C#CCOCCOCCOCCNc1nc(N2CCN(C(=O)CCCCCCCCCCNC(=O)[C@@H](CCSC)n3cc(CCO)nn3)CC2)nc(N2CCN(C(=O)CCCCCCCCCCNC(=O)[C@H]([C@@H](C)CC)n3cc(CCCCN=C(N)N)nn3)CC2)n1 | ? | -76.2% | 15.8µM* | ?
O=C(O)c1ccc2c3c(ncnc13)-c1ccccc1C2=O | 0.794µM* | 1µM* | i | ?
COc1ccc(-c2noc(-c3ccc(N4CCN(C)CC4)c([N+](=O)[O-])c3)n2)cc1OC | ? | 11.2µM* | ? | 0.0%
O=C(/C=C\c1ccccc1)Oc1cccc2cccnc12 | ? | -0.7% | ? | /
N#CC1=C(N)NC(SCC(=O)Nc2ccc(Br)cc2)=C(C#N)C12CCCCC2 | 17.8µM* | -79.4% | i | -20.9%
Cn1nnnc1SCCNCc1ccc(OCc2ccc(Cl)cc2)cc1 | ? | 6.31µM* | ? | -29.0%
CN(C)CCN(C)Cc1ccccc1Sc1cccc2ccccc12 | ? | -110.5% | 20µM* | 25.1µM*
CN(C)c1ccc(-c2nc3ccccc3n2C)cc1 | ? | 8.91µM* | i | ?
Nc1ncnc2c1ncn2Cc1c(F)cccc1Cl | / | / | i | 8.7%
O=C(Nc1cccc(F)c1)c1cc(S(=O)(=O)NCCC2=CCCCC2)ccc1F | ? | 14.1µM* | ? | -35.6%
O=C(/C=C/Sc1ccccc1)c1ccccc1 | 10µM* | 15.8µM* | / | ?
CCCn1c(SCC(=O)N2N=C3/C(=C/c4ccc(OC)cc4)CCCC3C2c2ccc(OC)cc2)n[nH]c1=O (centres undefined) | 12.6µM* | -64.8% | / | ?
CC(C)(C)c1ccc(S(=O)(=O)Nc2ccc(C(O)(C(F)(F)F)C(F)(F)F)cc2)cc1 | 12.6µM* | 20µM* | 17.8µM* | ?
CCn1c(=S)sc2c(=O)n(CC(=O)Nc3ccccc3C(F)(F)F)c(C)nc21 | 0.8% | -12.7% | 31.6µM* | /
N/C(=N\N=Cc1ccc2c(c1)OCO2)NN=Cc1ccc2c(c1)OCO2 | ? | -42.1% | 29.9µM* | 0.0%
COc1ccc(C(=O)Nc2ccc(Cl)c(S(=O)(=O)Nc3ccccc3OC)c2)cc1 | ? | -3.9% | i | ?
CCC1CN(Cc2ccc(COC)o2)Cc2cc(OC)ccc2O1 (centres undefined) | / | / | i | /
COc1ccc(-c2nc(C)c(CCNS(=O)(=O)c3cc(Cl)ccc3Cl)s2)cc1 | ? | -6.2% | ? | ?
CCN1CCCC1CNC(=O)c1cnn(-c2nccc(-c3ccc(C)o3)n2)c1C1CC1 (centres undefined) | / | / | i | /
Cc1ccc(S(=O)(=O)NC(=NCC(=O)O)c2ccccc2)cc1 | 4.5% | 3.16µM* | i | 1.0%
O=C(NC(c1ccc(-c2ccccc2)cc1)c1cnccn1)C1CCN(Cc2ccc(Cl)c(Cl)c2)CC1 (centres undefined) | ? | -34.8% | ? | 0.0%
SMILES | TGFb inhibitor | HepG2 tox | S2 tox | ATXN2 expr inh
COC(=O)[C@@H]1CCCN1C(=O)c1c(OC)cc(=O)n2c1CCN(Cc1ccc3cccnc3c1)CC2 | / | / | i | /
Fc1cc(NC(=S)NCc2ccc(CNC(=S)Nc3ccc(Cl)c(F)c3)cc2)ccc1Cl | ? | 2.82µM* | ? | /
O=C1C2C3C=CC(CC3)C2C(=O)N1/N=C/c1c[nH]c2ccccc12 (centres undefined) | 7.1% | 5.2% | ? | 2.0%
Cc1nc2ccc(NC(=O)c3cccs3)cc2c(=O)n1Cc1ccc(Cl)cc1 | ? | -29.8% | ? | 14.1µM*
COc1ccc(-n2c(SCC(=O)NCC3CCCO3)nc3c(c2=O)SCC3)cc1OC (centres undefined) | -3.1% | -16.6% | i | 1.4%
Nc1c(C(O)(C(F)(F)F)C(F)(F)F)cc(C(O)(C(F)(F)F)C(F)(F)F)c2ccccc12 | 11.2µM* | 17.8µM* | ? | ?
Oc1c(C(c2ccccc2Cl)N2CCN(Cc3ccccc3)CC2)sc2nc(-c3ccco3)nn12 (centres undefined) | ? | -11.7% | i | 2.3%
CC1CN(c2ccc([N+](=O)[O-])c(NCCOc3ccccc3)c2)CC(C)N1 (centres undefined) | ? | -58.2% | ? | ?
O=C(Cn1nc(C(F)(F)F)c2c1CCCC2)Nc1ccc(F)c(Cl)c1 | 11.2µM* | -85.7% | ? | ?
Cc1cc(N/N=C/c2ccccc2O)c2ccccc2n1 | ? | -38.9% | ? | 15.8µM*
C[C@@H]1[C@H](c2ccccc2)OCCS(=O)(=O)N1Cc1cccc(Cl)c1 | ? | -2.3% | / | /
O=C(Nc1ccc(OC(F)F)cc1)Nc1cccc(C(F)(F)F)c1 | ? | 8.91µM* | ? | ?
C[C@]12CC[C@@H]3c4ccc(O)cc4CC[C@H]3[C@H]1C[C@@H](O)[C@H]2O | / | / | / | 10.5%
COc1cc(C(O)P(=O)(OC2CCCCC2)c2ccc(N(C)C)cc2)cc(OC)c1OC (centres undefined) | 7.2% | -4.4% | i | -4.5%
Oc1ccc(Cl)cc1C1C=C(c2ccc3c(c2)OCO3)NC(c2cc(Br)ccc2F)N1 (centres undefined) | 7.94µM* | 14.1µM* | / | /
CN(N=O)c1ccc2c(c1)Cc1ccccc1-2 | -22.4% | -62.3% | / | /
COc1ccc2c(c1)-c1nc(-n3ncc(C(=O)NCc4cccnc4)c3C3CC3)ncc1CC2 | / | / | i | /
Cn1ncc2c(Nc3cccc(Cl)c3)nc(Nc3cccc(Cl)c3)nc21 | ? | 22.4µM* | i | ?
O=C(COc1ccccc1C(=O)Nc1ccccc1)Nc1ccccc1-c1ccccc1 | ? | -5.6% | / | /
Cc1cccc2c1-c1sc(C(=O)NCCCN3CCN(c4ccccc4F)CC3)cc1CO2 | 3.8% | -42.7% | i | -37.3%
CC1=CC(=O)C=CC1=Nc1ccc(N(C)C)cc1 | 25.1µM* | -90.5% | ? | ?
O=C(c1ccco1)N1CCN(CCCCOc2cccc3ccccc23)CC1 | ? | 7.94µM* | ? | ?
O=C1C2C(c3cccc(/C=C/c4ccccc4)c3)CC=CC2C(c2ccc(C(F)(F)F)cc2)N1Cc1ccccc1 (centres undefined) | -11.2% | 3.6% | i | 13.2%
OC(c1ccc2c(c1)CN(Cc1cccn1-c1ncccn1)CCO2)C1CCCCC1 (centres undefined) | / | / | i | /
O=C(O)c1c(O)c(-c2ccccc2)nc2ccccc12 | / | / | i | 40.5%
O=c1oc2cc(OCc3c(F)cccc3Cl)ccc2cc1-c1ccccn1 | 22.5% | 2.5% | i | 23.0%

Screening results (PubChem BioAssay)
